Assay results: PubChem BioAssay (NCI)
About 79,000 compounds went through this panel and 15% of them were active in at least one assay; those are over-represented in the sample as a whole. The source made the active and inactive calls. No stated cut-off is given here; in the data, active means growth inhibition above about 70%; inactive means the rest. Where a SMILES comes first, the peptide text is derived from it. The star is where a group is joined. Cbz = O=C(OCc1ccccc1)*

How the values were obtained:
[1] = NCI Yeast Anticancer Drug Screen. Data for the rad50 strain (AID 155);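 further: 0% = growth of vehicle-only cultures of the same strain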; conditions: S. cerevisiae rad50 strain growth inhibition; at 50.0 µM; stronger effect = higher value
How it was run: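 Cells are treated with compound, grown, and their growth is then scored against vehicle-only cultures of the same repair-deficient yeast strain.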

[2] = NCI Yeast Anticancer Drug Screen. Data for the mec2-1 strain (AID 157); conditions: S. cerevisiae mec2-1 strain, at 50.0 µM, stronger effect = higher value
How it was run: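 Using mec2-1 yeast: add compound, measure growth, express inhibition versus vehicle-treated cultures.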

[3] = NCI Yeast Anticancer Drug Screen. Data for the sgs1 mgt1 strain (AID 161);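 further: 0% = growth of cultures given vehicle only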; conditions: S. cerevisiae sgs1 mgt1 strain, at 50.0 µM, stronger effect = higher value
How it was run: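 Yeast cells carrying a defined DNA-repair defect were exposed to test compounds. Growth inhibition was measured relative to vehicle-treated controls.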

[4] = NCI Yeast Anticancer Drug Screen. Data for the cln2 rad14 strain (AID 165);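 further: 0% = growth equal to vehicle treated cultures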; conditions: S. cerevisiae cln2 rad14 strain, at 50.0 µM, stronger effect = higher value
How it was run: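 Yeast strain cln2 rad14, bearing defects in cell cycle control and DNA repair, serves as the test system; values reflect growth inhibition compared with vehicle.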

[5] = NCI Yeast Anticancer Drug Screen. Data for the bub3 strain (AID 167); conditions: S. cerevisiae bub3 mutant strain, at 50.0 µM, stronger effect = higher value
How it was run: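 Part of a panel of yeast mutants defective in DNA damage repair or cell cycle regulation. Each strain is grown with compound, and inhibition is calculated relative to solvent-treated cultures.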

[6] = NCI Yeast Anticancer Drug Screen. Data for the mlh1 rad18 strain (AID 175); conditions: S. cerevisiae mlh1 rad18 strain growth inhibition; at 50.0 µM; stronger effect = higher value
How it was run: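 Steps: expose repair-defective yeast to compound; measure growth; express inhibition against vehicle-treated controls.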

Measured: growth inhibition

CC1=CC(=O)[C@@H](O)[C@]2(C)[C@H]3[C@@]4(O)OC[C@]35[C@H]([C@@H](CO)[C@H]4O)[C@@H](OC3OC(CO)C(O)C(O)C3O)C(=O)O[C@@H]5C[C@@H]12 (some centres undefined)
inactive: [1] -9.55% | [2] -14.5% | [3] -19.2% | [4] 2.65% | [5] -25.1% | [6] -25.9%

NNC(=O)CNC(=O)c1ccccc1
inactive: [1] 11.5% | [2] -14.6% | [3] -10.9% | [4] 1.85% | [5] 0% | [6] -15%

C/C(C#CC1=CCCCC1)=N\Nc1ccc([N+](=O)[O-])cc1[N+](=O)[O-]
inactive: [1] -3.45% | [2] -24.4% | [3] -8.1% | [4] -4.3% | [5] -7.75% | [6] 1.1%

Cc1noc2c1C(=O)CCC2
inactive: [1] -3.3% | [2] -5.45% | [3] 17.8% | [4] 11.2% | [5] 21.2% | [6] 7.05%

c1ccc2c(c1)CCN2CCN1CCc2ccccc21
inactive: [1] 9.4% | [2] -12.4% | [3] 20.1% | [4] -7.6% | [5] 40.2% | [6] 11.6%

OC(COc1ccc(Cl)cc1Cl)CN1CCCC1 (centres undefined)
inactive: [1] 10.1% | [2] 11.8% | [3] 17.7% | [4] 5.05% | [5] -23.4% | [6] 18.1%

O=C(O)/C(=C/c1ccccc1[N+](=O)[O-])c1cccs1
inactive: [1] 27.9% | [2] 2.25% | [3] 22.6% | [4] 21.1% | [5] -11.3% | [6] 8.9%

CC1(C)CC(=NNC(N)=S)CC(C)(C)N1
inactive: [1] 1.3% | [2] -7.2% | [3] 14.3% | [4] -51.9% | [5] -16.2% | [6] -0.95%

CCCCCCCCCCCC(=O)NC(=S)Nc1ccc(N(C)C(C)=O)cc1
active: [1] 90.5% | [2] 92.8% | [3] 92.5% | [4] 87.6% | [5] 90% | [6] 91.9%

CC1(C2(C)CC2(Br)Br)CC1(Br)Br (centres undefined)
inactive: [1] 11.4% | [2] -0.65% | [3] 11.3% | [4] 15.8% | [5] -2.5% | [6] -0.65%

O=C(Nc1ccc(Cl)c(Cl)c1)C(=O)Nn1c(=S)[nH]c2ccccc2c1=O
inactive: [1] -4.05% | [2] -16.4% | [3] 2.8% | [4] -1.5% | [5] -0.8% | [6] 0.65%

N#Cc1ccc(Br)cc1
inactive: [1] 7.95% | [2] -3.45% | [3] 16.6% | [4] -19.9% | [5] -6.2% | [6] 18.1%

CC(=O)C1=C(O)C(Cc2ccccc2)NC1=O (centres undefined)
inactive: [1] 11.9% | [2] -0.2% | [3] 1.95% | [4] -37.1% | [5] -18.4% | [6] 10.7%

Cc1ccc(C2=CSC3=NCCN23)cc1Cl
inactive: [1] -29.9% | [2] -43.8% | [3] 5.3% | [4] -6.3% | [5] -17.9% | [6] 23.4%

CCOC(=O)C1CN2C(=O)CCC2C1=O (centres undefined)
inactive: [1] -5.65% | [2] 15.2% | [3] 8.7% | [4] -5.85% | [5] 15.4% | [6] 4.7%

COC(=O)/C(=N/NC(C)(C)C)C(C(=O)C=C(C)C)C(=O)C(=O)Nc1ccc(Cl)cc1C (centres undefined)
inactive: [1] 2.2% | [2] -1.55% | [3] -11.2% | [4] -28.9% | [5] -0.7% | [6] 0.8%

C/C(=C/c1ccccc1)OC(=O)c1ccccc1
inactive: [1] 25.7% | [2] 4.55% | [3] 10.8% | [4] -1.85% | [5] 26.4% | [6] 36.2%

CCCCCCCCc1ccccc1
inactive: [1] 34.6% | [2] 30.9% | [3] 35.6% | [4] 13.5% | [5] 9.75% | [6] 21.8%

CC(C)(C)c1cc2c(O)c(c1)Cc1cc(C(C)(C)C)cc(c1O)Cc1cc(C(C)(C)C)cc(c1O)Cc1cc(C(C)(C)C)cc(c1O)Cc1cc(C(C)(C)C)cc(c1O)Cc1cc(C(C)(C)C)cc(c1O)Cc1cc(C(C)(C)C)cc(c1O)Cc1cc(C(C)(C)C)cc(c1O)C2
inactive: [1] -12.8% | [2] 9.65% | [3] 7.3% | [4] 5.6% | [5] -14% | [6] -15.1%

CCCCCCCCCCCCCCCOc1ccc2ccccc2c1
inactive: [1] -11.4% | [2] 8.2% | [3] -5.8% | [4] -27.7% | [5] -7.05% | [6] -35.1%

c1ccc(CN2COc3ccc4c5c(ccc4c3C2)OCN(Cc2ccccc2)C5)cc1
inactive: [1] -13.1% | [2] -5.45% | [3] -6.7% | [4] -21.6% | [5] 2.05% | [6] -17.7%

CC(C)CC(NC(=O)c1ccccc1C(=O)O)C(N)=O (centres undefined)
inactive: [1] -6.7% | [2] 3.5% | [3] 6.65% | [4] -0.15% | [5] 6.2% | [6] -19%

CCC(CC(N)=O)C(C#N)(C#N)C(N)=O (centres undefined)
inactive: [1] 12.9% | [2] 5.05% | [3] -4.05% | [4] -2.85% | [5] 7.1% | [6] 3.95%

COC(=O)C(CO)NC(=O)C(CO)NC(=O)OCc1ccccc1 (stereo not drawn) (Cbz-Ser-Ser-OMe; configuration not given here)
inactive: [1] -9.8% | [2] 3.7% | [3] -0.25% | [4] 7.4% | [5] -10% | [6] -16.4%

Cc1ccc(CCn2cnc3c(N(CCO)CCO)ncnc32)cc1
inactive: [1] -8.45% | [2] 23.8% | [3] -6.85% | [4] 15.6% | [5] 7.95% | [6] -9.6%

CC(C)(C)C1CCC2c3c([nH]c4ccccc34)C3C(=O)N(c4ccc(Cl)cc4)C(=O)C3C2C1 (centres undefined)
inactive: [1] 37.6% | [2] -20% | [3] -6.1% | [4] -44.4% | [5] -25.4% | [6] -13.2%

Cc1[nH]c(=O)cc(C(=O)O)c1CN
inactive: [1] 7.15% | [2] -8.75% | [3] 3.7% | [4] -59.2% | [5] -7.25% | [6] -3.45%

Cc1cccc(O)c1
inactive: [1] -11.7% | [2] -9.8% | [3] -42% | [4] -16.4% | [5] -4.65% | [6] -39.2%

O=C(O)/C(=C\c1cccc(O)c1)c1ccccc1
inactive: [1] -19.4% | [2] -30.4% | [3] -16.4% | [4] -6.65% | [5] -3.2% | [6] -6%

N#Cc1nc(-c2ccco2)oc1N
inactive: [1] -20.8% | [2] 1.85% | [3] -23.2% | [4] 3% | [5] -10.2% | [6] -5.8%

Nc1cccc2c1C(=O)OC2=O
inactive: [1] -6.6% | [2] -6.2% | [3] -10.2% | [4] -5.7% | [5] -3.45% | [6] 3.85%

OCC1OC(O)C(N=Cc2ccc3c(c2)OCO3)C(O)C1O (centres undefined)
inactive: [1] 13.7% | [2] -14.6% | [3] -14.2% | [4] 1.45% | [5] -20.6% | [6] -19.9%

NC(Cc1ccc(O)c(O)c1)C(=O)OCc1ccccc1 (centres undefined)
inactive: [1] 67.6% | [2] 60.7% | [3] 68.8% | [4] 58.4% | [5] 38.5% | [6] 65.8%

N#CC(=O)Nc1ccc(Cl)c(Cl)c1
inactive: [1] -18.6% | [2] -11.2% | [3] -14.6% | [4] -76.6% | [5] -2.15% | [6] 0.4%

CN(C)C=NCCN1CCOCC1
inactive: [1] 9.3% | [2] 15.1% | [3] 26.8% | [4] 5.55% | [5] -7.1% | [6] -47.6%

O=CC12c3ccccc3C(c3ccccc31)C1C(=O)NC(=O)C12 (centres undefined)
inactive: [1] 1.65% | [2] -1.05% | [3] 7.6% | [4] 31.1% | [5] -18.3% | [6] 6.65%

CC(=O)/C=C\c1cc(C)ccc1O
inactive: [1] 27.3% | [2] 22.1% | [3] 9.3% | [4] -35.7% | [5] 8.25% | [6] 12.6%

O=C1Cc2nc3ccccc3nc2CC(=O)c2ccccc21
inactive: [1] 4.9% | [2] 10.9% | [3] 9.35% | [4] -19.9% | [5] -12.1% | [6] 13.3%

CCCC(=O)Nc1cn(COC)c(C(=O)N2C[C@H]3C[C@@]34C2=CC(=O)c2[nH]cc(C)c24)n1
inactive: [1] 49.9% | [2] 22.1% | [3] 56% | [4] 19.9% | [5] 40.8% | [6] 58.8%
